According to PubChem BioAssay AID1159580 (chemical genetic matrix, 2015):
In all, about 5,500 compounds went through this assay and about 2,000 (36%) were called active. Roughly 18% stayed inconclusive and do not appear here. No stated cut-off is given here; in the data, active means normalized growth mostly below about 0.91 (no sharp cut-off); inconclusive means no clear call, values can overlap the other calls; inactive means mostly above about 0.92. The list shows a part of the results.

Test: chemical genetic growth profiling, strain panel (AID 1159580);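 further: tested at 20 µM; growth read once vehicle control cultures reached saturation at 30 °C; 1 = growth at the plate median or of vehicle wells; lower values mean less growth of the strain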
Settings: S. cerevisiae deletion strains, growth OD

Measured: normalized growth

COc1ccc(C(=O)CSC2=NCCc3ccccc32)cc1
inactive: locus YAR019C, strain CDC15, hits give low values 0.975 | locus YBL105C, strain PKC1, hits give low values 0.982 | locus YBR135W, strain CKS1, hits give low values 0.959 | locus YBR136W, strain MEC1, hits give low values 0.978 | locus YBR160W, strain CDC28, hits give low values 0.974 | locus YDL017W, strain CDC7, hits give low values 0.98 | locus YDL028C, strain MPS1, hits give low values 0.97 | locus YDL101C, strain DUN1, hits give low values 0.976 | locus YDL108W, strain KIN28, hits give low values 0.968 | locus YDL132W, strain cdc53, hits give low values 0.974 | locus YDL214C, strain PRR2, hits give low values 0.999 | locus YDR052C, strain DBF4, hits give low values 0.983 | locus YDR054C, strain cdc34, hits give low values 0.978 | locus YDR226W, strain ADK1, hits give low values 0.971 | locus YDR477W, strain SNF1, hits give low values 1 | locus YER123W, strain YCK3, hits give low values 1.02 | locus YER133W, strain GLC7, hits give low values 1.01 | locus YFL009W, strain cdc4, hits give low values 0.968 | locus YFL029C, strain CAK1, hits give low values 0.972 | locus YFR003C, strain YPI1, hits give low values 0.979 | locus YFR019W, strain FAB1, hits give low values 1.04 | locus YFR028C, strain CDC14, hits give low values 0.982 | locus YGR040W, strain KSS1, hits give low values 1 | locus YGR052W, strain FMP48, hits give low values 1.13 | locus YGR092W, strain DBF2, hits give low values 0.984 | locus YHR030C, strain SLT2, hits give low values 1.01 | locus YHR079C, strain IRE1, hits give low values 1 | locus YHR082C, strain KSP1, hits give low values 1.04 | locus YHR205W, strain SCH9, hits give low values 0.938 | locus YIL147C, strain SLN1, hits give low values 0.971 | locus YJL095W, strain BCK1, hits give low values 0.969 | locus YJL128C, strain PBS2, hits give low values 0.951 | locus YJL157C, strain FAR1, hits give low values 0.995 | locus YJR016C, strain ILV3, hits give low values 0.972 | locus YJR066W, strain TOR1 (second series), hits give low values 1 | locus YJR066W, strain TOR1, hits give low values 0.985 | locus YKL048C, strain ELM1, hits give low values 1.03 | locus YKL067W, strain YNK1, hits give low values 0.997 | locus YKL101W, strain HSL1, hits give low values 0.98 | locus YKL193C, strain SDS22, hits give low values 0.966 | locus YKL203C, strain TOR2, hits give low values 1.05 | locus YLR113W, strain HOG1, hits give low values 0.99 | locus YLR133W, strain CKI1, hits give low values 1.01 | locus YLR403W, strain SFP1, hits give low values 1.01 | locus YML070W, strain DAK1, hits give low values 1 | locus YMR001C, strain CDC5, hits give low values 0.962 | locus YMR205C, strain PFK2 (second series), hits give low values 0.998 | locus YMR277W, strain FCP1, hits give low values 0.968 | locus YNL006W, strain LST8, hits give low values 0.969 | locus YNL020C, strain ARK1, hits give low values 1.02 | locus YNL161W, strain CBK1, hits give low values 0.964 | locus YNL183C, strain NPR1, hits give low values 0.977 | locus YNL207W, strain RIO2, hits give low values 0.977 | locus YNL222W, strain SSU72, hits give low values 0.976 | locus YNL307C, strain MCK1 (second series), hits give low values 1.02 | locus YOL078W, strain AVO1, hits give low values 0.966 | locus YOL136C, strain PFK27, hits give low values 1.02 | locus YOR061W, strain CKA2, hits give low values 0.967 | locus YOR119C, strain RIO1, hits give low values 1.07 | locus YOR231W, strain MKK1, hits give low values 0.966 | locus YOR329C, strain SCD5, hits give low values 0.982 | locus YPL031C, strain PHO85, hits give low values 0.997 | locus YPL153C, strain RAD53, hits give low values 1 | locus YPL204W, strain HRR25, hits give low values 1.02 | locus YPL209C, strain IPL1, hits give low values 0.973 | locus YPL256C, strain CLN2, hits give low values 1.07 | locus YPR025C, strain CCL1, hits give low values 0.97 | locus YPR106W, strain ISR1, hits give low values 0.986 | locus YPR111W, strain DBF20, hits give low values 0.97 | strain NNK1, hits give low values 0.995 | strain TSCII, hits give low values 0.964
